Consider 40 compounds from PubChem BioAssay (NCATS).

Records with an inconclusive call do not appear. A number with no mark means an inactive call. Calls come from the whole dose curve; as a rule, active = well fitted inhibition curve with a large enough effect; inconclusive = small, poorly fitted or top-dose-only effect; inactive = no such curve, though single readings can be large or run the other way.
% is set by controls: 0 for no effect and ±100 for the full control effect.

Sequence of Cytochrome P450 3A7 (Homo sapiens) (P24462 whole entry, looked up): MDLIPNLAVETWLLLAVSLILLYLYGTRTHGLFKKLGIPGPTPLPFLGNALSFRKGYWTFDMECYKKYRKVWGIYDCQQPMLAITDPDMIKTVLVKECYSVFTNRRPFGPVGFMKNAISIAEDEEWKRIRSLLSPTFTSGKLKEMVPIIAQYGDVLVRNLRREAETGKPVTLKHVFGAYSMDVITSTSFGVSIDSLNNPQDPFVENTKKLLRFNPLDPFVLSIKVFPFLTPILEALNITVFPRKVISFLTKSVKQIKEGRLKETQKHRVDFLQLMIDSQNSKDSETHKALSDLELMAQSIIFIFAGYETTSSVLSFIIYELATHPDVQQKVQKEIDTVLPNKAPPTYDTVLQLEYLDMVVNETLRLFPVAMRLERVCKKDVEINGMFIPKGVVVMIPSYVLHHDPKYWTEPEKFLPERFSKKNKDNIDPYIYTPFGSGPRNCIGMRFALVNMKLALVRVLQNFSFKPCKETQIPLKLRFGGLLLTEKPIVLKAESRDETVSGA

For this assay, the target named is Cytochrome P450 3A7 (Homo sapiens) (UniProt P24462). Nature of the assay: Cytochrome P450 family 3 subfamily A member 7 (CYP3A7) small molecule antagonists: luciferase biochemical qHTS assay (AID 1963596). Note: nearly all actives have a fitted effect of over 40% in size. To be noted: P450-Glo CYP3A7 enzyme luminescence, 1 h; series mostly up to 57.4 µM; activity change, negative = inhibition: at the top concentration. An excerpt:
National Center for Advancing Translational Sciences [NCATS] Assay Overview: Cytochrome P450 (CYP) enzymes are membrane-bound hemeproteins that play a key role in metabolism of drugs and xenobiotics. The CYP3A subfamily is the most abundant, representing 30% of the total adult hepatic CYP content, whereas CYP3A7 is found predominantly in human fetal liver and accounts up to 50% of the total fetal hepatic CYP content. Testing the effect of chemicals on CYP isozymes is useful to minimize the adverse drug reactions and toxicities in the drug development process. Chemicals were tested for their effect on CYP enzyme activities by using P450-Glo (TM) screening systems (Promega Corporation, Madison, WI). These systems provide a luminescent method containing proluciferin substrates and are converted to luciferin products by CYP isozymes. The luciferin products formed are detected with a luciferin detection reagent, and the amount of light produced is proportional to CYP activity. P450-Glo (TM) CYP3A7 screening system (Catalog. No. V8812) was used to detect the compounds that interfere with CYP3A7 activity. The positive control compound used for CYP3A7 assay is ketoconazole (Sigma-Aldrich, St. Louis, MO).
Assay Protocol Summary: Two ul of enzyme-substrate mix was dispensed into medium binding white/solid 1536-well plates (Greiner Bio-One North America Inc., Monroe, NC) using a Flying Reagent Dispenser (FRD, Aurora Discovery, San Diego, CA). Compounds dissolved in DMSO, and positive control (ketoconazole) were transferred to the assay plates at 23 nl using a Pintool station (Wako, San Diego, CA). The assay plates were incubated at room temperature for 10 min. Then 2 ul of NADPH regeneration solution was added to each well of the assay plates using an FRD and incubated at room temperature for 1 h. The reaction was stopped by adding 4 ul of detection reagent using an FRD and after 20 min incubation at room temperature the luminescence signal was measured using a ViewLux plate reader (Perkin Elmer, Shelton, CT). Data were expressed as relative luminescence units.
(In general: Quantitative high-throughput screening tests each substance at several concentrations.)
`c1ccc(C2CC2)c(OCC2=NCCN2)c1`: the “activity change, negative = inhibition” value was -12.9%. Then `CN1C(=O)COc2c(C(=O)NC3CN4CCC3CC4)cc(Cl)cc21` (stereo not given), with -14.5%. Regarding `C[N+](C)(C)CCOC(=O)C(O)(c1ccccc1)c1ccccc1`, the “activity change, negative = inhibition” value is -10.5%.

Consider `CCC1(c2ccccc2)CCC(=O)NC1=O` (stereo not given), for which the “activity change, negative = inhibition” value is 40.5%. Then `CC(N)Cc1c[nH]c2ccccc12` (stereo not given), with -27.7%; and `O=C(O)c1ccc(=O)[nH]c1`, with 19.6%; and `NC1=NC(=O)C(c2ccccc2)O1` (stereo not given), with -21.1%. The figure for `O=[N+]([O-])c1cc([N+](=O)[O-])c2ccccc2c1` is 38.2% [at 115 µM]; for `Cc1sc2c(c1C)C(c1ccc(Cl)cc1)=NC(CC(=O)Nc1ccc(O)cc1)c1nnc(C)n1-2` (stereo not given) it is 0%. Then `Cn1c(CCCC(=O)O)nc2cc(N(CCCl)CCCl)ccc21`, with -26.2%; and `COC(=O)c1ccccc1C(=O)OC`, with 0.312%. `Nc1ccccc1C(=O)OCC(O)CO` (stereo not given): the “activity change, negative = inhibition” value was -10.5%. With `NN=C(N)N`, the “activity change, negative = inhibition” value is -5.11%.

In the case of `COc1cc(N2CCN(C)CC2)ccc1N`, the “activity change, negative = inhibition” value was -30.7%.

On to `C[C@H]1C(=O)O[C@@H]2CCN3CC=C(COC(=O)[C@](C)(O)[C@]1(C)O)[C@H]23`, for which the “activity change, negative = inhibition” value is -23.6%. Then `CCOC(=O)c1ccccc1C(=O)OCC`, with -6.77%. The figure for `CC(=O)NCCCOc1ccc(C(=O)N2CCC(N3C(=O)CCc4ccccc43)CC2)cc1` is 0%; for `C=CCN1CC[C@]23c4c5ccc(O)c4O[C@H]2C(=O)CC[C@@]3(O)[C@H]1C5` it is -0.405%. Then `Oc1ccccc1-c1ccccc1`, with -16.5%; and `c1cc2c(c(N3CCNCC3)c1)OCCO2`, with -5.6%; and `Cc1cn(C[C@H](N)C(=O)O)c(=O)n(Cc2cc(-c3ccccc3)sc2C(=O)O)c1=O`, with 0.812%. In the case of `CN(Cc1cccc(-c2ccncc2)c1)C(=O)Oc1ccc(-c2ccc(C(N)=O)cc2)cc1`, the “activity change, negative = inhibition” value was 0%.

Take `C[C@H](N)[C@H](O)c1ccc(O)c(O)c1`: the “activity change, negative = inhibition” value was 96.8%. The figure for `C[C@]12CC[C@H]3[C@@H](CC=C4C[C@@H](O)CC[C@@]43C)[C@@H]1CC[C@@H]2O` is -9.76%. Consider `CN1CCN(C(=O)O[C@H]2c3nccnc3C(=O)N2c2ccc(Cl)cn2)CC1`, for which the “activity change, negative = inhibition” value was -4.18%. In the case of `CNC(C)[C@@H](O)c1ccc(O)cc1` (stereo not given in full), the “activity change, negative = inhibition” value is -1.25%. On to `NCc1cccnc1`, for which the “activity change, negative = inhibition” value is -19.7%. Then `Cc1cc(C(=O)CN2CCCC2)c(C)n1-c1ccc(F)cc1`, with 7.32%; and `NC(=O)CN1CCCC1=O`, with 17.1%. Then `O=C1CC[C@@]2(O)[C@H]3Cc4ccc(O)c5c4[C@@]2(CCN3CC2CC2)[C@H]1O5`, with -0.973%. Consider `CCOc1cc(C=O)ccc1O`, for which the “activity change, negative = inhibition” value is -14.2%. As for `CCNCC(O)c1cccc(O)c1` (stereo not given), the “activity change, negative = inhibition” value is 5.1%.

Take `COc1ccc(OC)c(C(O)C(C)N)c1` (stereo not given): the “activity change, negative = inhibition” value is 2.75%. The figure for `NC1(c2ccccc2)CCCCC1` is -5.92% [at 115 µM]; for `CNC(C)(C)Cc1ccccc1` it is -5.99%; for `CCCCNC(C)(C)[P+](=O)O` it is 4.24%. The figure for `NC(=O)OCCCc1ccccc1` is -12.8%; for `N#Cc1cn([C@@H]2O[C@H](CO)[C@H](O)[C@@H]2O)c2ncnc(N)c12` it is -12.3%; for `CSCC[C@@H](NC(=O)[C@@H](Cc1ccccc1)NC(=O)CNC(=O)CNC(=O)[C@@H](N)Cc1ccc(O)cc1)C(=O)O` it is -30.1%. Then `CC(=O)OC1C[C@H](O[C@@H]2C(O)C[C@H](O[C@@H]3C(O)C[C@@H](OC4CC[C@]5(C)C(CCC6C5CC(O)[C@@]5(C)C(C7=CC(=O)OC7)CC[C@@]65O)C4)OC3C)OC2C)O[C@H](C)[C@H]1O[C@H]1OC(CO)C(O)C(O)C1O` (stereo not given in full), with -5.82%.
